Test results from PubChem BioAssay (NCATS).
Results filed as inconclusive are left out. Calls of active or inactive are those of the source. Unless noted, calls follow the shape of the dose curve; as a rule, active = well fitted curve in the direction sought with a large enough effect; inconclusive = small, poorly fitted or top-dose-only effect, or another doubt; inactive = no such curve, though single readings can be large; an effect the other way counts as inactive or inconclusive.

Assays:
[1] = target: Glucocorticoid receptor (Homo sapiens) (UniProt P04150); assay: qHTS assay for small molecule agonists of glucocorticoid receptor signaling (AID 588532; active = well fitted curve in the direction sought with a large enough effect in the signal ratio, with a control signal flat; the % refers to the signal ratio;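 also: 100% = dexamethasone at 0.1 µM and 0% = DMSO only wells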); details: HeLa MMTV-bla, beta-lactamase ratio, agonist, 18 h; stronger effect = higher value; percent of dexamethasone control, DMSO zero
Sequence of Glucocorticoid receptor (Homo sapiens) (P04150 whole entry, looked up): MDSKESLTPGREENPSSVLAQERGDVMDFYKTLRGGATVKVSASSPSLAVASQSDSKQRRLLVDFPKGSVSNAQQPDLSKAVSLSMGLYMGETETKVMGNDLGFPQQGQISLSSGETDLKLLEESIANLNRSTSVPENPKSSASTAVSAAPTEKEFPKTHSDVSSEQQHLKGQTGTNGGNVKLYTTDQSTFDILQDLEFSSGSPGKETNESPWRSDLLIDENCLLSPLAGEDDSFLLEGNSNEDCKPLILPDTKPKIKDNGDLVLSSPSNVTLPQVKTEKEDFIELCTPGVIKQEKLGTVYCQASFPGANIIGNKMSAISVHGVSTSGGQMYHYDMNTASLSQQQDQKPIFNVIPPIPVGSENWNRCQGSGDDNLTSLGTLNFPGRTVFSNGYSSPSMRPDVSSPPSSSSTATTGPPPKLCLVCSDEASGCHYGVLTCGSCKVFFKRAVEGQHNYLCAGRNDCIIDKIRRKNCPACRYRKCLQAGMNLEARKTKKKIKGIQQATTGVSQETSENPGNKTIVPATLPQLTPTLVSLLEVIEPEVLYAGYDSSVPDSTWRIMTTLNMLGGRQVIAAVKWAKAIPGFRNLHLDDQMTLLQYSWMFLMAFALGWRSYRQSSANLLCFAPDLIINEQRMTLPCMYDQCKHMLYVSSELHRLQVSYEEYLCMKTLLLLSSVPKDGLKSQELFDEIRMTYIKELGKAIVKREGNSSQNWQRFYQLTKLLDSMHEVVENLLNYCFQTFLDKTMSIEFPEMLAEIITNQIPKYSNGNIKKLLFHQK
In short: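 Using MMTV-bla HeLa cells in medium with 1% stripped FBS and 25 mM HEPES, compounds were titrated and incubated overnight-length (18 h). Beta-lactamase cleavage of CCF4 was quantified by dual-emission fluorescence.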

[2] = target: Glucocorticoid receptor (Homo sapiens) (UniProt P04150); assay: qHTS assay for small molecule antagonists of glucocorticoid receptor signaling (AID 588533; active = well fitted inhibition curve with a large enough effect in the signal ratio, with a control signal flat, not every such curve was filed as active; the % refers to the signal ratio;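 also: cells stimulated with 2 nM dexamethasone as agonist; % is scaled to controls: 0 for no effect and ±100 for the full control effect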); details: HeLa MMTV-bla, GRE beta-lactamase ratio, antagonist mode, 18 h; series mostly up to 76.8 µM
In short: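 Antagonist-mode qHTS: compound titrations added to GRE-bla HeLa cells, then dexamethasone 2 nM final; 18 h, 37 C. CCF4 FRET fluorescence normalized to dexamethasone and DMSO; IC50 from Hill fit.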

[3] = qHTS assay for small molecule antagonists of peroxisome proliferator-activated receptor delta signaling (AID 588535; active = well fitted inhibition curve with a large enough effect in the signal ratio, with a control signal flat, not every such curve was filed as active; the % refers to the signal ratio;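 as to max response: cells co-treated with a PPAR-delta agonist as stimulator during compound exposure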); details: HEK293T PPARd-UAS-bla, beta-lactamase FRET ratio, 18 h; 460 nm channel
In short: (§1)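 Cell-based beta-lactamase assay in antagonist mode: 4000 HEK293T PPAR-delta-UAS-bla cells per well, 5 hr preincubation then 18 hr compound incubation at 37 C. IC50 obtained by Hill equation fitting.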

[4] = target: Peroxisome proliferator-activated receptor delta (Homo sapiens) (UniProt Q03181); assay: as above; details: HEK293T PPARd-UAS-bla, beta-lactamase FRET ratio, 18 h; series mostly up to 76.7 µM
Sequence of Peroxisome proliferator-activated receptor delta (Homo sapiens) (Q03181 whole entry, looked up): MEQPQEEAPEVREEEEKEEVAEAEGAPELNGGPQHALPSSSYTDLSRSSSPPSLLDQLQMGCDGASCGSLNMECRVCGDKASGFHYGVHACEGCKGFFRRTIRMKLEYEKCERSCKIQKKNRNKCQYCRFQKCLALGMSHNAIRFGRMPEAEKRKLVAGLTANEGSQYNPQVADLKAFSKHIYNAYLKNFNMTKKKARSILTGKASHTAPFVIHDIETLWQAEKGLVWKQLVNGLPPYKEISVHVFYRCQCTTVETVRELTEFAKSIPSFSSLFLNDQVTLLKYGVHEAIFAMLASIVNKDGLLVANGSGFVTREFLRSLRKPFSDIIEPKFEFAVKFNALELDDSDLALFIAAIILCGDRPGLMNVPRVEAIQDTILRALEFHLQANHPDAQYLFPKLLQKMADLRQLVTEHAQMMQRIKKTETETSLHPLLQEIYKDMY
In short: as §1

[5] = target: Vitamin D3 receptor (Homo sapiens) (UniProt P11473); assay: qHTS assay for small molecule agonists of vitamin D receptor signaling (AID 588543; calls by dose curve;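 also: 0% = DMSO basal and 100% = reference agonist control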); details: HEK293T VDR-UAS-bla, beta-lactamase ratio, 16 h; series mostly up to 76.8 µM
Sequence of Vitamin D3 receptor (Homo sapiens) (P11473 whole entry, looked up): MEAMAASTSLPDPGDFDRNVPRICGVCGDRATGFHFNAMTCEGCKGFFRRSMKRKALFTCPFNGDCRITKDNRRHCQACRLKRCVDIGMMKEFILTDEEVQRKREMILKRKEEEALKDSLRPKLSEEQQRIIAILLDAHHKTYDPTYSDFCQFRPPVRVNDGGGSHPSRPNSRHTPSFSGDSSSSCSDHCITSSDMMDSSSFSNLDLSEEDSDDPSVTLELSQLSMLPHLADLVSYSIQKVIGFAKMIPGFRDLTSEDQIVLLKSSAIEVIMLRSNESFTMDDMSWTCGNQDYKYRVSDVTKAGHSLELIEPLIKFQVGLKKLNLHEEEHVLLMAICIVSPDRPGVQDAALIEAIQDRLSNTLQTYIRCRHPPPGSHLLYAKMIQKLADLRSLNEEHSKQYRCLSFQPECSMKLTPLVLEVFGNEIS
In short: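 VDR-UAS-bla HEK293T cells, 2000/well, 2% charcoal-stripped FBS; compound titration 16 h at 37 C; CCF4 beta-lactamase ratio read. Normalized to 50 nM 1-alpha,25-dihydroxyvitamin D3 (100%) and DMSO; Hill fit gives EC50, efficacy.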

[6] = qHTS assay for small molecule agonists of retinoid X receptor alpha signaling (AID 588544; calls by dose curve; also: potency is read from the fitted curve at half-maximal effect;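 as to activation: 0% = DMSO basal wells and 100% = reference agonist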); details: HEK293T RXRa-UAS-bla, beta-lactamase reporter, 18 h; 530 nm emission
[7] = target: Retinoic acid receptor RXR-alpha (Homo sapiens) (UniProt P19793); assay: as above; details: HEK293T RXRa-UAS-bla, beta-lactamase reporter, 18 h; series mostly up to 76.7 µM
Sequence of Retinoic acid receptor RXR-alpha (Homo sapiens) (P19793 whole entry, looked up): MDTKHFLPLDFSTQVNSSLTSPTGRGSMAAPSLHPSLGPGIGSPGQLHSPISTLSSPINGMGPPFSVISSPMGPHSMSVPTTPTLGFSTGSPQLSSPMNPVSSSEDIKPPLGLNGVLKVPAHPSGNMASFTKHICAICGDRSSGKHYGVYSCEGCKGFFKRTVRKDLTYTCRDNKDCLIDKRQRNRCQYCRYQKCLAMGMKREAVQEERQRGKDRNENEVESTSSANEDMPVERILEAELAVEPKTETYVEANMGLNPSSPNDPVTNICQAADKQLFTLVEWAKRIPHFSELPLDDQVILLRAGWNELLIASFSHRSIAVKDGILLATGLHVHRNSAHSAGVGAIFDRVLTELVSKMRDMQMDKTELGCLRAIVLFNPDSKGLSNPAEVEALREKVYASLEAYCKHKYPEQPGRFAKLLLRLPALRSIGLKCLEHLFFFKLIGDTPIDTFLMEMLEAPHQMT

[8] = target: Thyroid hormone receptor beta (Homo sapiens) (UniProt P10828); assay: qHTS assay for small molecule agonists of thyroid hormone receptor beta signaling (AID 588545; calls by dose curve;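 also: 0% = DMSO only and 100% = 10 nM T3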); details: TR-UAS-bla GripTite HEK 293, beta-lactamase ratio, agonist mode, 18 h; series mostly up to 76.7 µM
Sequence of Thyroid hormone receptor beta (Homo sapiens) (P10828 whole entry, looked up): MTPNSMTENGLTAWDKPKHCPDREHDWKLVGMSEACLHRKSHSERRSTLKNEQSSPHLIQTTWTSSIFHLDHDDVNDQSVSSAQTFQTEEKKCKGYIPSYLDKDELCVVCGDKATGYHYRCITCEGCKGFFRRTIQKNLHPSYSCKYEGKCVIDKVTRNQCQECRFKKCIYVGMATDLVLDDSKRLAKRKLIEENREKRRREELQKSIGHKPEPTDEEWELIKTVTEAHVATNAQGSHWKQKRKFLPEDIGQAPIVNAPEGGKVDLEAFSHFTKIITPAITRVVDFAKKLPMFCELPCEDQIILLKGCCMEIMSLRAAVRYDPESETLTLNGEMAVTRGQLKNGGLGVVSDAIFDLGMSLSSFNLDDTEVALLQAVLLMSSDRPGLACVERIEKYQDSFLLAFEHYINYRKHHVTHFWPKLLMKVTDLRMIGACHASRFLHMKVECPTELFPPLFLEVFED
In short: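 TR-UAS-bla GripTite HEK 293 cells (2500/well, medium with 2% charcoal/dextran FBS) were treated in agonist mode for 18 h at 37 C, titrated. Beta-lactamase was read by CCF4 ratio after 2 h; normalized to 10 nM T3 (100%) and DMSO, Hill-fitted for EC50 and efficacy.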

[9] = qHTS assay for small molecule antagonists of retinoid X receptor alpha signaling (AID 588546; active = well fitted inhibition curve with a large enough effect in the signal ratio, with a control signal flat, not every such curve was filed as active; the % refers to the signal ratio;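 also: cells stimulated with 9-cis-retinoic acid as agonist; % is scaled to controls: 0 for no effect and ±100 for the full control effect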); details: HEK293T RXRa-UAS-bla, beta-lactamase ratio, antagonist mode; measured here: W530 green channel, cytotoxicity proxy
In short: (§2)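 Beta-lactamase reporter inhibition, read as CCF4 fluorescence ratio (ex 405, em 460/530 nm) after 2 h at RT. HEK293T UAS-bla cells, 2500/well, were stimulated with 9-cis-RA at 500 or 100 nM final alongside test compound for 18 h at 37 C.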

[10] = target: Retinoic acid receptor RXR-alpha (Homo sapiens) (UniProt P19793); assay: as above; details: HEK293T RXRa-UAS-bla, beta-lactamase ratio, antagonist mode
In short: as §2

[11] = qHTS assay for small molecule activators of the p53 signaling pathway (AID 651743; active = well fitted activation curve with a large enough effect in the signal ratio, not every such curve was filed as active; the % refers to the signal ratio; also: % of control where 0% means no effect); details: HCT-116 p53RE-bla, beta-lactamase FRET ratio, 16 h; activation: stronger effect = higher value
In short: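 Screen for p53 pathway agonists uses stably transfected p53RE-bla HCT-116 cells, 4,000 per well, treated 16 h at 37 C with compounds in DMSO.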

[12] = qHTS assay for environmental chemicals that activate the Aryl hydrocarbon Receptor (AhR) signaling pathway (AID 651777); details: 1A2-DRE human hepatoma cells, luciferase, 24 h; activation: stronger effect = higher value; also: % of control where 0% means no effect; nearly all actives have a fitted effect of over 15% in size
In short: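 Human hepatoma 1A2-DRE cells, stably carrying a dioxin response element and CYP1A2 promoter driving luciferase, were exposed to compounds for 24 hr at 37 C and 5% CO2. Luciferase signal was then read after 30 min One-Glo at room temperature.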

[13] = target: Peroxisome proliferator-activated receptor alpha (Homo sapiens) (UniProt Q07869); assay: qHTS assay for small molecule agonists of the peroxisome proliferator-activated receptor alpha (PPARalpha) signaling pathway (AID 651778); details: PathHunter PPARalpha complementation, chemiluminescence, 6 h; max response: stronger effect = higher value; also: % of control where 0% means no effect
Sequence of Peroxisome proliferator-activated receptor alpha (Homo sapiens) (Q07869 whole entry, looked up): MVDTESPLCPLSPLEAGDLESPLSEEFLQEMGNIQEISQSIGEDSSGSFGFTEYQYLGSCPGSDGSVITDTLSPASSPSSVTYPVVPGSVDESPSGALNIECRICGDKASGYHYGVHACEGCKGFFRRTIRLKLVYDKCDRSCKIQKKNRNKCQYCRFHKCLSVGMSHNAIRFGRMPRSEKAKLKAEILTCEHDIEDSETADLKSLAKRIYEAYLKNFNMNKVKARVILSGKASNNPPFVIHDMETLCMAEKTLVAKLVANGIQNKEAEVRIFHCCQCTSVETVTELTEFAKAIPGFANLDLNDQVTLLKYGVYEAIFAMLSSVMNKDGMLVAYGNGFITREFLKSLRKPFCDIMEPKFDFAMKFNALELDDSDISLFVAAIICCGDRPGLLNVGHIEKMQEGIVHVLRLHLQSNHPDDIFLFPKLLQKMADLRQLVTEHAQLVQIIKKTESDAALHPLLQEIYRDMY
In short: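 Chemiluminescence from complemented enzyme reported PPARalpha activation in cells after 6 hr of compound treatment at 37 C. The detection reagent was incubated for 60 min at room temperature, and compounds were scored as agonists.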

[14] = qHTS assay for small molecule agonists of the antioxidant response element (ARE) signaling pathway measured by Nrf2-dependant transcriptional activity (AID 720636; active = well fitted curve in the direction sought with a large enough effect in the repeat runs; an effect the other way counts as inactive or inconclusive; also: % of control where 0% means no effect); details: ARE-luc HepG2, Nrf2 luciferase reporter, 16 h; series mostly up to 92.4 µM
In short: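 ARE-luc HepG2 cells carrying an Nrf2-responsive luciferase reporter were plated in medium with 1% dialyzed FBS, left 6 hr at 37 C to attach, then exposed to compound for 16 hr. Luciferase luminescence was read after ONE-Glo addition.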

[15] = qHTS assay for small molecule agonists of the antioxidant response element (ARE) signaling pathway measured by Nrf2-dependant transcriptional activity - cell viability counter screen (AID 720653; active = well fitted curve in the direction sought with a large enough effect in the repeat runs; an effect the other way counts as inactive or inconclusive; also: % is scaled to controls: 0 for no effect and ±100 for the full control effect); details: ARE-bla HepG2 viability, CellTiter-Glo ATP luminescence, 16 h; max response: stronger effect = lower value
In short: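 Cytotoxicity counter screen: intracellular ATP quantified by CellTiter-Glo luminescence in the same ARE-bla HepG2 plates, after 16 h compound exposure and a 2 h beta-lactamase substrate step.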

[16] = qHTS assay for cell viability of HEK293 cells (AID 743288); details: ATP luminescence (CellTiter-Glo), 18 h; max response: stronger effect = lower value; also: nearly all actives have a fitted effect of over 50% in size; also: potency is read from the fitted curve at half-maximal effect; as to max response: % is scaled to controls: 0 for no effect and ±100 for the full control effect
In short: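 Parental HEK293 cells, 2,000 per well, preincubated at least 5 h at 37 C, then exposed to compounds in DMSO for 18 h at 37 C. Viability by CellTiter-Glo ATP luminescence after 30 min at room temperature.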

[17] = qHTS assay for cell viability of the p53RE-bla HCT-116 cell line (AID 743292); details: p53RE-bla HCT-116 viability, ATP luminescence, 16 h; series mostly up to 95 µM; also: nearly all actives have a fitted effect of over 55% in size; also: potency is read from the fitted curve at half-maximal effect
In short: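 CellSensor p53RE-bla HCT-116 cells, 4,000/well, preincubated 5 h at 37 C, then exposed to compounds in DMSO for 16 h at 37 C. Viability read as CellTiter-Glo luminescence (intracellular ATP) after 30 min at room temperature.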

[18] = target: Nuclear receptor subfamily 1 group I member 2 (Rattus norvegicus) (UniProt Q9R1A7); assay: qHTS assay for small molecule activators of the rat pregnane X receptor (rPXR) signaling pathway (AID 651751; call rule not given here; also: 0% is about no effect); details: rPXR reporter cells, luciferase (One-Glo), 24 h
Sequence of Nuclear receptor subfamily 1 group I member 2 (Rattus norvegicus) (Q9R1A7 whole entry, looked up): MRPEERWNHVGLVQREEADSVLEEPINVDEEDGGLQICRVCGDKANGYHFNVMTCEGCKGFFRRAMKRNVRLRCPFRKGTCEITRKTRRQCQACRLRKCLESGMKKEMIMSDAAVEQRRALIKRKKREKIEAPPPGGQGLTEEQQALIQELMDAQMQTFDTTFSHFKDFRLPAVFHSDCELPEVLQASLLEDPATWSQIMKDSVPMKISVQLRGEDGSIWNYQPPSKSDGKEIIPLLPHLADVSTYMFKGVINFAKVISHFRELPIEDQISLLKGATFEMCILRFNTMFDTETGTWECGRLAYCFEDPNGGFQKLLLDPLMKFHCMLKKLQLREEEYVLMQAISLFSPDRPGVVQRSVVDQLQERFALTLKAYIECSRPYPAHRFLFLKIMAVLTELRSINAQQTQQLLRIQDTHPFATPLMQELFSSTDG

[19] = qHTS assay for small molecule activators of the human pregnane X receptor (PXR) signaling pathway (AID 720659; call rule not given here; also: 0% is about no effect); details: DPX-2 HepG2 CYP3A4-luciferase, 24 h; series mostly up to 92.3 µM
[20] = target: Peroxisome proliferator-activated receptor gamma (Homo sapiens) (UniProt P37231); assay: qHTS assay for small molecule agonists of peroxisome proliferator-activated receptor gamma signaling (AID 588536; active = well fitted curve in the direction sought with a large enough effect in the signal ratio, with a control signal flat, not every such curve was filed as active; the % refers to the signal ratio;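 also: 0% = DMSO basal wells and 100% = rosiglitazone at 2 µM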); details: HEK293 PPARg-UAS-bla, beta-lactamase ratio, 16 h, percent of rosiglitazone response, DMSO as zero; series mostly up to 76.7 µM
Sequence of Peroxisome proliferator-activated receptor gamma (Homo sapiens) (P37231 whole entry, looked up): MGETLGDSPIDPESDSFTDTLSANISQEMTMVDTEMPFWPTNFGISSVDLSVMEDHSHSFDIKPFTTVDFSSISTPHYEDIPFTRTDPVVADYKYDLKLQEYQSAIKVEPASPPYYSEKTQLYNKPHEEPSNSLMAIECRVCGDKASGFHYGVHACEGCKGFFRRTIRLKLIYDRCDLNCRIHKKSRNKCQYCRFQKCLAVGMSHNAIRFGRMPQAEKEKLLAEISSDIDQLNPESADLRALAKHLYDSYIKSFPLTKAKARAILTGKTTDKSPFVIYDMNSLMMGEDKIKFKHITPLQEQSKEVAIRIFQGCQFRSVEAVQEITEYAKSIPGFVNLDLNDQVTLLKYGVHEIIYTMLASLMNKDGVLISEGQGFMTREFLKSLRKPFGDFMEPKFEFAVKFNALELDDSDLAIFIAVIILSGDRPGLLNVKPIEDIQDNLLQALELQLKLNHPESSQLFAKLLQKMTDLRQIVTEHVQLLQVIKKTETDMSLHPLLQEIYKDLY
In short: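 HEK293 UAS-bla reporter line, 1% charcoal/dextran FBS; titration, 16 h, 37 C; CCF4 loading 2 h RT; fluorescence 460/530 nm. Normalized to rosiglitazone 2 uM = 100%, DMSO = 0%.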

C=CC(=O)OCC(C)OCC(C)OCC(C)OC(=O)C=C (centres undefined)
-20.7%: max response [9]
-8.39%: max response [6]
inactive: activation [1] -17.2% | Potency [2] | Potency [4] | outcome [5] | Potency [7] | Potency [8] | max response [10] 10.6% | activation [11] 0.712% | activation [12] -0.0895% | max response [13] -2.39% | Potency [14] | max response [15] -8.01% | max response [16] -1.74% | Potency [17] | max response [18] -2.64% | outcome [19]
41.6%: max response [3]

C=C(C)C(=O)OCCN(C)C
inactive: Potency [4] | outcome [5] | Potency [8] | max response [10] 6.15% | activation [11] -0.52% | activation [12] 0.477% | max response [13] -0.281% | max response [15] -4.72% | max response [16] -8.88% | Potency [17] | max response [18] 5.37% | outcome [19]
0.555%: max response [9]
-44.3%: max response [3]

CC(C)(C)c1cc(C(C)(C)C)c(O)c(C(C)(C)C)c1
inactive: activation [1] 22.2% | Potency [2] | Potency [4] | Potency [8] | activation [11] 3.15% | activation [12] -0.208% | max response [13] 7.66% | max response [15] 8.43% | max response [16] -4.45% | Potency [17] | max response [18] -4.2% | outcome [19]
-17.5%: max response [6]
12%: max response [3]
active: Potency [7] 0.794 µM

O=S(=O)(O)c1ccc(N=Nc2cc(S(=O)(=O)O)c3ccccc3c2O)c2ccccc12
inactive: activation [1] -5.27% | Potency [2] | Potency [4] | outcome [20] | outcome [5] | Potency [7] | Potency [8] | max response [10] 4.36% | activation [11] 2.63% | activation [12] 3.98% | max response [13] -9.4% | Potency [14] | max response [18] -7.09% | outcome [19]
26.6%: max response [3]
active: Potency [16] 44.7 µM | Potency [17] 39.8 µM
4.4%: max response [9]
-24.8%: max response [6]

C#CCOC(=O)[C@@H](C)Oc1ccc(Oc2ncc(Cl)cc2F)cc1
-4.05%: max response [9]
41.4%: max response [3]
-11.8%: max response [6]
inactive: Potency [4] | outcome [20] | outcome [5] | Potency [7] | max response [10] -3.03% | activation [11] -3.45% | activation [12] -1.36% | max response [13] -0.41% | Potency [14] | max response [15] -3.32% | max response [16] -6.8% | Potency [17] | max response [18] -2.33% | outcome [19]

Cc1ccc(S(=O)(=O)C(I)I)cc1
-69.8%: max response [6]
inactive: Potency [7] | activation [11] 4.66% | activation [12] -11.1% | Potency [14] | outcome [19]

COC(=O)C1CCC(C(=O)OC)CC1 (centres undefined)
36.1%: max response [3]
inactive: Potency [4] | outcome [20] | outcome [5] | Potency [7] | Potency [8] | max response [10] -11.5% | activation [11] 8.46% | activation [12] 0.798% | max response [13] 3.84% | Potency [14] | max response [15] 1.5% | max response [16] -13.8% | Potency [17] | max response [18] 2.13%
-4.14%: max response [6]
-8.09%: max response [9]

O=C1CCCCCCCCCCC1
-19.7%: max response [6]
inactive: activation [1] -8.83% | Potency [2] | Potency [4] | outcome [20] | Potency [7] | Potency [8] | max response [10] 4.14% | activation [11] -4.42% | activation [12] 0.997% | max response [13] -0.988% | Potency [14] | max response [15] -14.8% | max response [16] -4.39% | Potency [17] | max response [18] 0.58% | outcome [19]
31.3%: max response [3]
-10.4%: max response [9]

CCN(Cc1cccc(S(=O)(=O)O)c1)c1ccc(C(=C2C=CC(=[N+](CC)Cc3cccc(S(=O)(=O)[O-])c3)C=C2)c2ccccc2)cc1
inactive: Potency [8] | max response [10] 8.46% | activation [11] -2.82% | activation [12] -1.94% | max response [13] -3.93% | max response [15] -9.88% | max response [16] -13.6% | Potency [17] | max response [18] -0.0295% | outcome [19]
16.5%: max response [9]

BrC1CCC(Br)C(Br)CCC(Br)C(Br)CCC1Br (centres undefined)
-2.96%: max response [9]
inactive: activation [1] -5.02% | Potency [2] | Potency [4] | outcome [20] | outcome [5] | Potency [7] | Potency [8] | max response [10] -24.4% | activation [11] -4.94% | activation [12] 1.8% | max response [13] -0.0514% | Potency [14] | max response [15] 0.219% | max response [16] -7.59% | Potency [17] | max response [18] 0.315% | outcome [19]
0.976%: max response [6]
11.4%: max response [3]

Cc1c(Cl)cccc1Cl
-1.12%: max response [9]
-9.08%: max response [6]
inactive: activation [1] -6.09% | Potency [2] | outcome [20] | outcome [5] | Potency [7] | max response [10] -5.5% | activation [12] -0.186% | max response [13] -1.42% | max response [15] -14.1% | max response [16] -7.06% | max response [18] -2.7% | outcome [19]

CCCCCCCCCCCCCCCC
55.6%: max response [3]
-21.5%: max response [9]
0.581%: max response [6]
inactive: Potency [2] | Potency [4] | outcome [20] | Potency [7] | Potency [8] | max response [10] -1.47% | activation [11] -5.95% | activation [12] 0.0152% | max response [13] 0.236% | Potency [14] | max response [15] -4.36% | max response [16] -2.82% | Potency [17] | max response [18] 1.98% | outcome [19]
